# Experimental data taken from PubChem BioAssay.
# “And” between values parts separate entries of the source, which are not always exact repeats. Equal entries are not always repeated. Results filed as inconclusive are left out. The source made the active and inactive calls.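 Rule for the calls, unless noted: active = inhibition above 50%, about 3 SD of the validation set; inactive = the rest.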
# Experiments:
# [1] = rapamycin-like changes in RPL19A-GFP expression – cell-based, S. cerevisiae, multiplex flow cytometry, primary screen (AID 1862; in the data active = percent of DMSO control GFP below about 86%;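 note: lower values mimic rapamycin by blocking the RPL19A rise seen in DMSO cells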); details: S. cerevisiae RPL19A-GFP strain, flow cytometry fluorescence, 3 h; at 10 µM; stronger effect = lower value
# [2] = TOR pathway GLN3 branch reporter MEP2-GFP changes – S. cerevisiae, multiplex flow cytometry, primary screen (AID 1867;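 active = GFP response, as percent of the DMSO control, above the screen-wide mean plus 3 SD, about 139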;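 note: median GFP channel fluorescence of barcode-gated MEP2-GFP cells measured by flow cytometry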); details: S. cerevisiae MEP2-GFP strain, 3 h, at 10 µM, stronger effect = higher value, 100% means same as DMSO wells
# [3] = TOR pathway RTG branch CIT2 reporter changes – S. cerevisiae, GFP fusion, multiplex flow cytometry, primary screen (AID 1870;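 active = percent response above a set limit, the screen-wide mean plus 3 SD, cut at about 130% in these data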;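 note: barcoded CIT2-GFP strain pooled with four other GFP strains with rapamycin as positive control; median GFP fluorescence per well over plate mean of DMSO wells so 100% = DMSO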); details: S. cerevisiae CIT2-GFP expression, 3 h, at 10 µM, stronger effect = higher value
# [4] = TOR pathway LAP4-GFP level changes – S. cerevisiae, multiplex flow cytometry, primary screen (AID 1873;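 active = GFP signal, as percent of the solvent control, above the screen mean plus 3 SD, about 149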); details: S. cerevisiae LAP4-GFP expression, 3 h, at 10 µM, stronger effect = higher value
# [5] = yeast AGP1-GFP level changes, GLN3 branch – cell-based, multiplex flow cytometry, S. cerevisiae, primary screen (AID 1887;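 active = GFP signal above the screen-wide mean plus 3 SD, that is over about 124.5% of the solvent control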;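 note: AGP1-GFP fusion strain of S. cerevisiae within a five-strain barcoded multiplex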); details: 3 h, at 10 µM, stronger effect = higher value
# [6] = reduced mouse 2C T cell binding to pMHC/ICAM-1 vesicles – MLPCN validation set, flow cytometry, LFA-1/ICAM-1 modulator project, pilot screen (AID 2523;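 active = response below a set limit, under 55% cells CD8-positive and vesicle-bound, and CD8 cells' 90th-percentile brightness under 279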;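 for vesicle binding response: mean PE anti-B7-1 fluorescence of CD8+ cells relative to row control; 100% = QL9-loaded vesicles with DMSO vehicle in the same plate row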); details: 2C mouse CD8+ T cells, at 7 µM, stronger effect = lower value; double positive events: measured here: CD8+/vesicle+ event percentage
# [7] = target: Integrin beta-1 (Homo sapiens) + Integrin alpha-4 (Homo sapiens) (UniProt P13612+P05556); experiment: alpha4beta1 integrin LIBS antibody binding reduction – U937 cells, HUTS-21 mAb, flow cytometry, validation set, VLA-4 allosteric modulator project, pilot screen (AID 2674); details: HUTS-21 LIBS mAb binding, at 6.7 µM, stronger effect = higher value, binding induced by LDV ligand;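 note: antibody binding induced by the VLA-4 ligand LDV present at three times its Kd; 0% = LDV ligand with antibody and no compound and 100% = antibody without LDV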
# [8] = calorie-restriction mimetic ROS inhibitors, yeast – validation compound set, pilot screen (AID 2706;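 active = superoxide response below 65% of plate, a cut near 3 SD across the whole screen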;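 note: yeast exposed to compound for one week at 30 degrees C before staining; 100% = mean of all compound wells on the same plate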); details: S. cerevisiae aging, superoxide DHE fluorescence; at 10 µM; stronger effect = lower value
# [9] = target: Beta-adrenergic receptor kinase 1 (Homo sapiens) (UniProt P25098); experiment: GRK2 binders displacing RNA aptamer, biochemical, validation, human GRK2, bead flow cytometry (AID 488806;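 active = aptamer binding inhibition above 30%, about 3 SD of noise from non-fluorescent compounds; inactive = inhibition at or below 30%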); details: bead-bound GRK2, FAM-aptamer displacement, at 10 µM, stronger effect = higher value
# [10] = target: Beta-2 adrenergic receptor (Homo sapiens) (UniProt P07550); experiment: agonist-induced loss of surface beta2AR – cell-based, FAP fluorogen, flow cytometry, validation set, pilot screen (AID 504459;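 active = percent response above 42, roughly 3 SD of non-fluorescent test compounds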;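 note: agonist-driven loss of surface beta2AR via internalization measured by FAP dye flow cytometry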); details: Am2.2-beta2AR cells, at 10 µM, stronger effect = higher value
# [11] = target: AP-2 complex subunit beta (Homo sapiens) (UniProt P63010); experiment: beta-arrestin/AP2 interaction blockers – biochemical, validation set, GST-AP2 beads, flow cytometry, pilot screen (AID 504541;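 active = inhibition above 54%, about 3 SD of non-fluorescent compounds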;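 note: AP2 carries R879A mutation and is captured from E. coli lysate; bead-bound FITC arrestin peptide fluorescence measuring arrestin peptide binding to AP2; 0% = DMSO wells and 100% = excess unlabeled arrestin peptide control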); details: FITC arrestin peptide, at 10 µM, stronger effect = higher value, AP2 beta2 appendage fragment, R879A mutant
# [12] = cytosolic pH regulators acting via V-ATPase – S. cerevisiae, pHLuorin, HTS validation (AID 504600; in the data active = response above about 15%;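 note: plate controls were DMSO for no effect and reference compound for full effect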); details: V-ATPase proton transport, at 10 µM, stronger effect = higher value
# [13] = system: anti-desmoglein-3 scFv antibody binding to human DSG3; experiment: blockers of pathogenic pemphigus antibody–desmoglein-3 binding – biochemical, validation compound set, bead-based, flow cytometry, pilot screen (AID 588368;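 active = binding below the plate cutoff, the plate median minus 3 SD, with a reading above zero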;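 note: signal is the median channel fluorescence of bead-bound GFP antibody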); details: Protein G beads, DSG3-Fc, scFv-GFP binding, at 10 µM, stronger effect = lower value
# [14] = Nile Red efflux blockade in pump-expressing yeast – validation compound set, multiplex, phenotypic, pilot screen (AID 588506;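 active = efflux inhibition above 0.42, the validation set average plus 4 SD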;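 note: Nile Red retained in cells so higher fluorescence means more efflux inhibition; 0 = negative control wells and 1 = enniatin B 25 µM full block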); details: S. cerevisiae pump-expressing triplex, Nile Red efflux flow cytometry; at 10 µM; stronger effect = higher value; the pumps come from Candida albicans
# [15] = target: ATP-binding cassette sub-family B member 6 (Homo sapiens) (UniProt Q9NP58); experiment: blockers of ABCB6-driven porphyrin uptake – K562-ABCB6 cells, flow cytometry, validation set, pilot screen (AID 588550;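 active = inhibition above the screen-wide mean plus 3 SD, about 51%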;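 note: 0% = DMSO wells and 100% = benzethonium chloride 70 µM positive control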); details: K562-ABCB6 porphyrin accumulation, 1 h, at 10 µM, stronger effect = higher value
# [16] = AML differentiation inducers, ER-HoxA9 marrow cells – cell-based, GFP/MAC1 double positive, flow cytometry, validation set, primary screen (AID 588685;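 active = differentiation response of at least 50%, scaled between solvent and reference control, from cells with both markers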;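 note: compound exposure lasts four days before antibody staining and flow analysis; 0% = DMSO wells and 100% = 5 µM fulvestrant positive control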); details: stronger effect = higher value, normalized: vehicle 0, fulvestrant 100
# Integrin beta-1 (Homo sapiens) + Integrin alpha-4 (Homo sapiens), sequence (P05556 whole entry, looked up): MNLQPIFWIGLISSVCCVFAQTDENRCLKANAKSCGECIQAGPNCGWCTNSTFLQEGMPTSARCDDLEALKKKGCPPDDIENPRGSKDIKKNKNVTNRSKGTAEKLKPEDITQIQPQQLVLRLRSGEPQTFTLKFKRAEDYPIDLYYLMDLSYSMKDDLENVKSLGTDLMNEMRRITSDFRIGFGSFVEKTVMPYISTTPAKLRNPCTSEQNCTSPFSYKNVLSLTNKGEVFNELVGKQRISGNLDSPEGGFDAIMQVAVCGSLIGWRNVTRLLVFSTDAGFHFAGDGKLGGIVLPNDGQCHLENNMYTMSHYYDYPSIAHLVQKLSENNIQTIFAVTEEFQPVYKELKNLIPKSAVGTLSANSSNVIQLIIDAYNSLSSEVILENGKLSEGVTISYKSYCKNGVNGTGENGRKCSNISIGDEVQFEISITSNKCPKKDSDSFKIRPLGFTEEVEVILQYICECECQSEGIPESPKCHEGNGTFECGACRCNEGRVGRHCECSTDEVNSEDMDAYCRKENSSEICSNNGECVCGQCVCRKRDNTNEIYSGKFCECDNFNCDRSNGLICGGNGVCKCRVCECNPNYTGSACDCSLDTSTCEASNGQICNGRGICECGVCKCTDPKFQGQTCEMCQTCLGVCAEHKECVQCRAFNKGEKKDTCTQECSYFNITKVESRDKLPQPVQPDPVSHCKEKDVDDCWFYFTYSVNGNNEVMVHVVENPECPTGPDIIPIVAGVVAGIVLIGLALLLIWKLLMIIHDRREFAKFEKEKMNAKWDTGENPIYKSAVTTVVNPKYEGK
# Integrin beta-1 (Homo sapiens) + Integrin alpha-4 (Homo sapiens), sequence (P13612 whole entry, looked up): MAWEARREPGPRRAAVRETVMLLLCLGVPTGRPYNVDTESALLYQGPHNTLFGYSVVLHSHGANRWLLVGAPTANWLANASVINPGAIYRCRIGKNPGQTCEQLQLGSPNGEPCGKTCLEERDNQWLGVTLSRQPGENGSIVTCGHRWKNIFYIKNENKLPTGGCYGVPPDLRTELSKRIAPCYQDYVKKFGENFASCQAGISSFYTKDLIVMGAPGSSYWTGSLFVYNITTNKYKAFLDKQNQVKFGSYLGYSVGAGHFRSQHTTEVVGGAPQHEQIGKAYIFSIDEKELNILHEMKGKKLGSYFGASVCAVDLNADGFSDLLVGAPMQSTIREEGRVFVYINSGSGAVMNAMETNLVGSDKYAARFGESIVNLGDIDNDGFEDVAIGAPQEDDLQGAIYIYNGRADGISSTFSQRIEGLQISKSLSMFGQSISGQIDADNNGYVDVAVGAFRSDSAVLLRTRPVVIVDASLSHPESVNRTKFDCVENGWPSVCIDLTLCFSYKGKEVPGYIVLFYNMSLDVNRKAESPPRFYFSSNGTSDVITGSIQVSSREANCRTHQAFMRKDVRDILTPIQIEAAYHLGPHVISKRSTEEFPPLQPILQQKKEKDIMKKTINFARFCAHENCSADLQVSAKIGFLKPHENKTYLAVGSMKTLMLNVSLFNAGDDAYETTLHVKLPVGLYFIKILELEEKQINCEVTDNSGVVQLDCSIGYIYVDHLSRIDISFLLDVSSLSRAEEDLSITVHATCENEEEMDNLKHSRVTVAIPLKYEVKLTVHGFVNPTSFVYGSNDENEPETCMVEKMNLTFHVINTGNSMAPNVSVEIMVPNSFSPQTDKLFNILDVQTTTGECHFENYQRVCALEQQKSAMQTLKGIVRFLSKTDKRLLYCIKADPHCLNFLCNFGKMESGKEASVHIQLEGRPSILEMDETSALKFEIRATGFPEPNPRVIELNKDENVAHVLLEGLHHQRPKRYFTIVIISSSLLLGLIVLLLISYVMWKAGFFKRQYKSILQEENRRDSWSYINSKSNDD
# ATP-binding cassette sub-family B member 6 (Homo sapiens), sequence (Q9NP58 whole entry, looked up): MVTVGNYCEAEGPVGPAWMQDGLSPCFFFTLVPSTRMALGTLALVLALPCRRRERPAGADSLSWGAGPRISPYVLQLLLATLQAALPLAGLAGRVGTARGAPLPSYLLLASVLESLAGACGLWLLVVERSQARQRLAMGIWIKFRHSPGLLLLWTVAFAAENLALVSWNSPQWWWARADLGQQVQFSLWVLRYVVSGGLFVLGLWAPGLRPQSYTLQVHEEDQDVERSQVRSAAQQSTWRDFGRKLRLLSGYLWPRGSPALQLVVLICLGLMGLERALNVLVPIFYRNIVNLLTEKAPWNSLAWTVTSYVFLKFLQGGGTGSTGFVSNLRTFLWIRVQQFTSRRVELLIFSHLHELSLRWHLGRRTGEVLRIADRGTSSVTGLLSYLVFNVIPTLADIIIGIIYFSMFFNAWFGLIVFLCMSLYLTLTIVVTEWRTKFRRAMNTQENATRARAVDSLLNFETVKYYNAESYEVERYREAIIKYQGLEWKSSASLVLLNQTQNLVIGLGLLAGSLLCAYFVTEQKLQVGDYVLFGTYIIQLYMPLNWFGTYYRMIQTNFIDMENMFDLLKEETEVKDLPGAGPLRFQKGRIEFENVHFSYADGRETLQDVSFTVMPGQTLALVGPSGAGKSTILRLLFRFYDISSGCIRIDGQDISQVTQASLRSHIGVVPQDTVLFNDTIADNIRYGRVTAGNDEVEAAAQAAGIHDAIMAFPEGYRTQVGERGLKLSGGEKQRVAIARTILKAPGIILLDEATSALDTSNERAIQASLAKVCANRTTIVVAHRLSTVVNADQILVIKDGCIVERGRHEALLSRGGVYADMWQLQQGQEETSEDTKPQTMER
# AP-2 complex subunit beta (Homo sapiens), sequence (P63010 whole entry, looked up, the tested form may be a part, one chain of several): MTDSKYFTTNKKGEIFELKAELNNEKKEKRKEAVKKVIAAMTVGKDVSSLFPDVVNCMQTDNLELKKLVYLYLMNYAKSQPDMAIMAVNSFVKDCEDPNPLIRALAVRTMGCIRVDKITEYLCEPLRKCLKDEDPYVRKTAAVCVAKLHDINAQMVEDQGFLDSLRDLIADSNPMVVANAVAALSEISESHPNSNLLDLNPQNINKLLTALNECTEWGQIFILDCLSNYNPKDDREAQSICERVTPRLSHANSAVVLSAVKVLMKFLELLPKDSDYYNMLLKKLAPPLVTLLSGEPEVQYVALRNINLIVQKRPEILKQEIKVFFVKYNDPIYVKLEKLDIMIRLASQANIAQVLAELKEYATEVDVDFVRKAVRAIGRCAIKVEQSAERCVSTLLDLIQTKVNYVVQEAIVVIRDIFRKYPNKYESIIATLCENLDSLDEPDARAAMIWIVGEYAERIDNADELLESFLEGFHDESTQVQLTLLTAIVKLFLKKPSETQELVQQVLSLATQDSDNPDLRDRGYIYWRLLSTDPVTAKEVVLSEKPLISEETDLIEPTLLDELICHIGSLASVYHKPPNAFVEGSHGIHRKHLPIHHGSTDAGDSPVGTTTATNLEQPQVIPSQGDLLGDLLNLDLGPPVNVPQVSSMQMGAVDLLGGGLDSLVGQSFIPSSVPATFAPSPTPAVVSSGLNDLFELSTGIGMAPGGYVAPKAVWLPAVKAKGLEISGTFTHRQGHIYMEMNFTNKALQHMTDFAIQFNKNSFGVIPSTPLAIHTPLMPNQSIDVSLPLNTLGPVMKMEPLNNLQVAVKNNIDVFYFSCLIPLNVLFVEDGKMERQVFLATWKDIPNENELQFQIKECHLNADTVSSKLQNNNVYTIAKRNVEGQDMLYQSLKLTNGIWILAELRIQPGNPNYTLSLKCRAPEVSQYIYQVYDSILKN
# Beta-adrenergic receptor kinase 1 (Homo sapiens), sequence (P25098 whole entry, looked up): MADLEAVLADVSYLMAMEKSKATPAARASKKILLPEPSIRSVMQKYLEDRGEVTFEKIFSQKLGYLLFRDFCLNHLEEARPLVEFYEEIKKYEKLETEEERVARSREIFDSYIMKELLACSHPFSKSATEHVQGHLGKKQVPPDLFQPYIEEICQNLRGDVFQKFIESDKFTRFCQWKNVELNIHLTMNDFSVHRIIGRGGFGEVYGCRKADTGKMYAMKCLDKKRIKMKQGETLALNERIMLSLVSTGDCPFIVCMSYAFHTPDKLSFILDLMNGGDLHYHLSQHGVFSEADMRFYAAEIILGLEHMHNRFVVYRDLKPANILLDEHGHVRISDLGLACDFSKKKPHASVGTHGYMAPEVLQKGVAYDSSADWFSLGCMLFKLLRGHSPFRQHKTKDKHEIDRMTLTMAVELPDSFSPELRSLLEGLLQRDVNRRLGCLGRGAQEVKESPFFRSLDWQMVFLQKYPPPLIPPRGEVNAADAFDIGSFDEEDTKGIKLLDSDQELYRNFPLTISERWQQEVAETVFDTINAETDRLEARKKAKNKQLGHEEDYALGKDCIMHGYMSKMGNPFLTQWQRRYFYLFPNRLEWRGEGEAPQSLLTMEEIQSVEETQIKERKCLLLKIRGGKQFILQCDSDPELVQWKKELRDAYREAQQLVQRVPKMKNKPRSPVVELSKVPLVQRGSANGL
# Beta-2 adrenergic receptor (Homo sapiens), sequence (P07550 whole entry, looked up): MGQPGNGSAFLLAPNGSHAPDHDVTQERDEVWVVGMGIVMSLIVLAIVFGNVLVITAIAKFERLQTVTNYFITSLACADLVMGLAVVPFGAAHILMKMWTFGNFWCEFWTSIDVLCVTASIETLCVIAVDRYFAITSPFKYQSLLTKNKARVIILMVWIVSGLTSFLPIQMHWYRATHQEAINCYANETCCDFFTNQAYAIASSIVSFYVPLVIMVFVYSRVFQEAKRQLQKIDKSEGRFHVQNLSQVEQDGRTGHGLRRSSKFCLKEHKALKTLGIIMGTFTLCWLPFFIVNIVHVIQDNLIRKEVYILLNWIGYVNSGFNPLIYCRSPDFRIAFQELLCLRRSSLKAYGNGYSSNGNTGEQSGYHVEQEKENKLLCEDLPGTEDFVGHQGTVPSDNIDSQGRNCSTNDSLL
SMILES,percent of DMSO control GFP [1],GFP response vs DMSO [2],percent response of DMSO control [3],GFP response vs DMSO [4],"GFP response, % of DMSO [5]",double positive events [6],vesicle binding response [6],inhibition [7],superoxide response (% of plate) [8],aptamer binding inhibition [9],response [10],inhibition [11],response [12],binding (% of control) [13],efflux inhibition (fraction of control) [14],inhibition [15],differentiation response [16]
CC12CCC(C(=O)NNc3ccccc3)(C(=O)C1=O)C2(C)C (stereo unspecified),104% (inactive),97.4% (inactive),102% (inactive),94.8% (inactive),100% (inactive),62%,217% (inactive),-30.5% (inactive),105% (inactive),8% (inactive),-5.89% (inactive),19.1% (inactive),-0.25% (inactive),101% (inactive),-0.03 (inactive),-14% (inactive),15.2% (inactive)
CCC[C@@H]1C[C@@H](C(=O)N[C@H]([C@@H](C)O)[C@H]2O[C@H](SC)[C@H](O)[C@@H](O)C2O)N(C)C1 (stereo partly specified),92.8% (inactive),120% (inactive),97.9% (inactive),80.9% (inactive),90.1% (inactive),66.2%,177% (inactive),3.55% (inactive),99.1% (inactive),5% (inactive),-3.92% (inactive),-1.72% (inactive),3.43% (inactive),106% (inactive),-0.17 (inactive),10% (inactive),-4.09% (inactive)
COC(=O)c1ccc(C(=O)OC)c(NC(=O)C(C)C)c1,97.8% (inactive),102% (inactive),102% (inactive),138% (inactive),112% (inactive),63.1%,204% (inactive),-72.7% (inactive),100% (inactive),0% (inactive),-13.3% (inactive),-9.41% (inactive),0.33% (inactive),97.1% (inactive),0 (inactive),-3% (inactive),0.92% (inactive)
COc1cc(COc2ccc3c(C)c(Cc4ccccc4)c(=O)oc3c2)cc(OC)c1OC,102% (inactive),103% (inactive),122% (inactive),94% (inactive),98.9% (inactive),55%,38.9% (inactive),5.77% (inactive),117% (inactive),3% (inactive),5.22% (inactive),3.79% (inactive),-1.95% (inactive),97.2% (inactive),0.08 (inactive),-5% (inactive),3.18% (inactive)
N/C(=N\OC(=O)c1ccc(Br)o1)c1ccccn1,101% (inactive),102% (inactive),95.1% (inactive),124% (inactive),96.9% (inactive),67.8%,232% (inactive),17.6% (inactive),117% (inactive),3% (inactive),-28.6% (inactive),2.47% (inactive),5.72% (inactive),98.7% (inactive),-0.04 (inactive),6% (inactive),5.85% (inactive)
O=C1C(=O)c2ccccc2C(O)=C1c1ccccc1F,111% (inactive),99.9% (inactive),71.2% (inactive),109% (inactive),85% (inactive),54.9%,15.9% (active),-11.8% (inactive),175% (inactive),6% (inactive),4.63% (inactive),5.16% (inactive),0.28% (inactive),99% (inactive),0.46 (active),5% (inactive),14.1% (inactive)
O=C(NCC1CCCO1)c1ccc(OC2CCN(C(=O)C3CC3)CC2)cc1 (stereo unspecified),98.2% (inactive),106% (inactive),97.8% (inactive),96.6% (inactive),99.4% (inactive),63.1%,5260% (inactive),-22.2% (inactive),94% (inactive),2% (inactive),-3.28% (inactive),-5.78% (inactive),0.79% (inactive),101% (inactive),-0.01 (inactive),3% (inactive),-6.6% (inactive)
CCCCOC(=O)c1ccc(N)cc1,101% (inactive),104% (inactive),110% (inactive),93.7% (inactive),105% (inactive),59.9%,183% (inactive),-15.8% (inactive),91.1% (inactive),-3% (inactive),-7.71% (inactive),53.1% (inactive),-4.52% (inactive),99.4% (inactive),-0.03 (inactive),-2% (inactive),-7.5% (inactive)
O=Cc1ccc(OC(=O)c2cccnc2)cc1,101% (inactive),91.9% (inactive),107% (inactive),78.6% (inactive),99.5% (inactive),58.7%,209% (inactive),2.3% (inactive),98.5% (inactive),1% (inactive),-10.5% (inactive),-1.7% (inactive),1.76% (inactive),93% (inactive),0.05 (inactive),4% (inactive),16.8% (inactive)
COc1ccccc1NC(=O)C12CCC(C)(C(=O)C1)C2(C)C (stereo unspecified),99.3% (inactive),105% (inactive),102% (inactive),124% (inactive),109% (inactive),63.5%,173% (inactive),-2.82% (inactive),121% (inactive),5% (inactive),-14.9% (inactive),15.9% (inactive),-0.35% (inactive),102% (inactive),0 (inactive),1% (inactive),-4% (inactive)
O=C(CN1C(=O)c2ccccc2S1(=O)=O)Nc1ccccc1,95.5% (inactive),126% (inactive),112% (inactive),84.2% (inactive),92.8% (inactive),67.7%,180% (inactive),-72.1% (inactive),98.5% (inactive),0% (inactive),-2.34% (inactive),7.49% (inactive),-1.17% (inactive),99% (inactive),-0.31 (inactive),5% (inactive),10.6% (inactive)
Cc1c2c(nc3c(C)cccc13)OC(C)C2 (stereo unspecified),105% (inactive),100% (inactive),112% (inactive),97.3% (inactive),103% (inactive),52%,31.8% (active),-3.57% (inactive),99.9% (inactive),-2% (inactive),-11.5% (inactive),2.14% (inactive),3.8% (inactive),97.6% (inactive),0.11 (inactive),3% (inactive),-9.53% (inactive)
C[C@]12CCC3C(CC=C4C[C@@H](O)CC[C@@]43C)C1CCC2[C@]1(C)CCC(=O)O1 (stereo partly specified),102% (inactive),97.4% (inactive),109% (inactive),84.6% (inactive),95.7% (inactive),57%,164% (inactive),0.94% (inactive),100% (inactive),4% (inactive),1.67% (inactive),-4.51% (inactive),-0.48% (inactive),103% (inactive),0.48 (active),9% (inactive),-15.2% (inactive)
COc1ccccc1N1C(=O)C2CC(C)=C(C)CC2C1=O (stereo unspecified),103% (inactive),102% (inactive),99.3% (inactive),85.2% (inactive),104% (inactive),63%,164% (inactive),19.7% (inactive),109% (inactive),11% (inactive),4.23% (inactive),-31.7% (inactive),2.17% (inactive),99% (inactive),-0.06 (inactive),4% (inactive),-3.4% (inactive)
Nc1ccc2cn[nH]c2c1,104% (inactive),97.7% (inactive),98.6% (inactive),101% (inactive),102% (inactive),60.8%,109% (inactive),-3.77% (inactive),109% (inactive),-1% (inactive),2.17% (inactive),0.32% (inactive),-2.55% (inactive),102% (inactive),0.265 (inactive),32% (inactive),-16.3% (inactive)
CN(C)C(=O)Oc1cccc([N+](C)(C)C)c1,95.7% (inactive) and 98.8% (inactive),104% (inactive) and 109% (inactive),100% (inactive) and 91% (inactive),115% (inactive) and 112% (inactive),110% (inactive) and 105% (inactive),55.5% and 63.8%,158% (inactive) and 4880% (inactive),-2.82% (inactive) and 3.67% (inactive),93.6% (inactive) and 108% (inactive),-3% (inactive) and 4% (inactive),-26.2% (inactive) and -0.74% (inactive),-12.1% (inactive) and 15% (inactive),0% (inactive) and -1.87% (inactive),106% (inactive) and 97.8% (inactive),0 (inactive) and -0.13 (inactive),2% (inactive) and 4% (inactive),-0.06% (inactive) and -15.2% (inactive)
Cn1nnnc1SCC1=C(C(=O)O)N2C(=O)[C@@H](NC(=O)[C@H](O)c3ccccc3)[C@H]2SC1,97.7% (inactive),115% (inactive),106% (inactive),90.2% (inactive),103% (inactive),67.4%,318% (inactive),0.64% (inactive),86.1% (inactive),13% (inactive),3.85% (inactive),3.95% (inactive),1.15% (inactive),107% (inactive),0.3 (inactive),16% (inactive),15.6% (inactive)
CCOC(=O)C1=C[C@]2(CC)CCCN3CCc4c(n1c1ccccc41)[C@@H]32,98.4% (inactive),107% (inactive),96.6% (inactive),104% (inactive),96.5% (inactive),56.4%,43.9% (inactive),-4.6% (inactive),92.5% (inactive),-1% (inactive),-5% (inactive),-10.5% (inactive),4.61% (inactive),97.2% (inactive),-0.23 (inactive),8% (inactive),-3.67% (inactive)
